# From PubChem BioAssay
# Active and inactive are the calls of the source. Unless noted, how the calls were made is not given here.
# Key:
# [1] = compound effects on lung adenocarcinoma cell viability – A549, calcein-AM fluorescence, 48 h, basal, profiling panel (AID 1162); settings: higher = more signal; further: test concentration not given here
# [2] = compound effects on differentiated 3T3-L1 adipocyte viability – cell-based, 3T3-L1 adipocytes, calcein-AM fluorescence, 48 h, basal, profiling panel (AID 1163); settings: 3T3-L1 adipocytes viability, higher = more signal; further: test concentration not given here
# [3] = compound effects on hepatocellular carcinoma cell viability – HepG2, calcein-AM fluorescence, 48 h, basal, profiling panel (AID 1164); settings: higher = more signal; further: test concentration not given here
# [4] = compound effects on multiple myeloma cell viability – MM1S, calcein-AM fluorescence, 48 h, basal, profiling panel (AID 1165); settings: higher = more signal;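 further: viability of MM1S multiple myeloma cells under basal unstimulated conditions; test concentration not given here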
# [5] = calcein-AM signal in unstimulated myeloma cells – cell-based, calcein-AM fluorescence, 48 h, PK04 Diversity Set, profiling panel (AID 1166); settings: RPMI8226 myeloma viability, higher = more signal;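 further: cells grown under basal conditions without added stimulus; test concentration not given here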
# [6] = JC-1 mitochondrial signal, unstimulated HepG2 cells – cell-based, JC-1 fluorescence, 24 h, 100 nL compound, profiling panel (AID 1167); settings: HepG2 mitochondrial potential, higher = more signal; further: test concentration not given here
# [7] = JC-1 mitochondrial signal, unstimulated adipocytes – cell-based, JC-1 fluorescence, 3T3-L1 adipocytes, 24 h, 100 nL compound, profiling panel (AID 1168); settings: JC-1 mitochondrial fluorescence, higher = more signal, called active from +8 up or from −8 down; further: test concentration not given here
# [8] = JC-1 mitochondrial signal, unstimulated myeloma cells – cell-based, JC-1 fluorescence, RPMI8226, 24 h, 100 nL compound, profiling panel (AID 1169); settings: JC-1 mitochondrial potential fluorescence, higher = more signal; further: test concentration not given here
# [9] = JC-1 mitochondrial signal, unstimulated MM1S myeloma – cell-based, JC-1 fluorescence, 24 h, 100 nL compound, profiling panel (AID 1170); settings: MM1S mitochondrial potential, higher = more signal; further: test concentration not given here
# [10] = resazurin metabolic signal in A549 cells – cell-based, resazurin fluorescence, 24 h, PK04 Diversity Set, profiling panel (AID 1171); settings: A549 viability, higher = more signal, called active from +8 up or from −8 down; further: test concentration not given here
# [11] = resazurin metabolic signal in HepG2 cells – cell-based, resazurin fluorescence, 24 h, PK04 Diversity Set, profiling panel (AID 1172); settings: HepG2 viability, higher = more signal; further: test concentration not given here
# [12] = budding yeast growth changes without added modifier – OD600, strain BY4716, 24 h, basal condition, primary screen (AID 1173); settings: S. cerevisiae BY4716 growth, OD600, 24 h; higher = more signal, called active from +8 up or from −8 down
# [13] = viability profiling in MM1S myeloma cells – cell-based, resazurin fluorescence, basal, 24 h, PK04 Diversity Set, profiling panel (AID 1174); settings: higher = more signal, called active from +8 up or from −8 down; further: test concentration not given here
# [14] = biological target: Dihydroorotate dehydrogenase (quinone), mitochondrial (Plasmodium falciparum (isolate 3D7)) (UniProt Q08210); assay: inhibition of P. falciparum DHODH – biochemical, C-terminal His tag, absorbance 600 nm, primary screen (AID 1175); settings: PfDHODH enzyme, DCIP absorbance 600 nm; higher = more signal, called active from +8 up or from −8 down;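 further: recombinant parasite enzyme with a five histidine tag at its C terminus; test concentration not given here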
# Sequence of Dihydroorotate dehydrogenase (quinone), mitochondrial (Plasmodium falciparum (isolate 3D7)) (Q08210 whole entry, looked up): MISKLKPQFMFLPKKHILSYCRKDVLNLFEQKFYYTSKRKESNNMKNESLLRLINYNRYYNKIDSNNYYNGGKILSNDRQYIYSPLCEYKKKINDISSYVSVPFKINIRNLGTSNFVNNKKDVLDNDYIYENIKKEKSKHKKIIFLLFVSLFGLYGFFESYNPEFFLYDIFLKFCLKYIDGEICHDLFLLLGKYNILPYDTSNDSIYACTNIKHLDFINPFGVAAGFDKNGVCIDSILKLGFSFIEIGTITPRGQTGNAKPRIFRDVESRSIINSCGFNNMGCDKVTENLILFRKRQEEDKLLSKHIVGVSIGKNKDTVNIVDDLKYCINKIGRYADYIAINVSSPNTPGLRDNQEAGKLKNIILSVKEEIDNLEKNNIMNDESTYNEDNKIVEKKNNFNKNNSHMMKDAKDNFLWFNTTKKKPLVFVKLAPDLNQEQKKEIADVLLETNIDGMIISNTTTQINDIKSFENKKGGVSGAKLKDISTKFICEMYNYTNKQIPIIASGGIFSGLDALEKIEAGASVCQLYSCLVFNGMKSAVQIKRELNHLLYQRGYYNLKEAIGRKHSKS
# [15] = inhibition of PAO1 biofilm formation – strain PAO1, LB-PBS medium, absorbance 600 nm, primary screen (AID 1176); further: test concentration not given here; settings: P. aeruginosa PAO1 growth/biofilm, A600, 12 h; higher = more signal
# [16] = growth modulation of vineyard yeast isolate – strain RM11-1a, OD600, basal, 24 h, primary screen (AID 1177);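 further: cultures grown under basal conditions with no added stressor; test concentration not given here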; settings: S. cerevisiae RM11-1a growth, OD600, 24 h; higher = more signal, called active from +8 up or from −8 down
# [17] = growth of efflux-deficient E. coli DRC39 – strain DRC39, OD650, 24 h, E. coli filamentation inducers, primary screen (AID 1178);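 further: growth measured as culture turbidity by optical density at 650 nm; test concentration not given here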; settings: E. coli DRC39 acrAB, higher = more signal, called active from +8 up or from −8 down
# [18] = growth of efflux-deficient E. coli DRC39 – strain DRC39, OD650, 48 h, E. coli filamentation inducers, primary screen (AID 1179);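 further: screen aims at cell division blockers that make cells filament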; settings: E. coli DRC39 delta-acrAB growth, higher = more signal, called active from +8 up or from −8 down
# [19] = viability profiling in RPMI8226 myeloma cells – cell-based, resazurin fluorescence, basal, 24 h, PK04 Diversity Set, profiling panel (AID 1180); settings: higher = more signal;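 further: RPMI8826 multiple myeloma cell line at 5000 cells per well; test concentration not given here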
# [20] = biological target: E3 ubiquitin-protein ligase XIAP (Homo sapiens) (UniProt P98170); assay: small molecules binding XIAP protein – biophysical, small-molecule microarray, fluorescence 635 nm, primary screen (AID 1181); settings: higher = more signal;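 further: score merges 667 nm emission and signal to noise over triplicate slides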
# Sequence of E3 ubiquitin-protein ligase XIAP (Homo sapiens) (P98170 whole entry, looked up): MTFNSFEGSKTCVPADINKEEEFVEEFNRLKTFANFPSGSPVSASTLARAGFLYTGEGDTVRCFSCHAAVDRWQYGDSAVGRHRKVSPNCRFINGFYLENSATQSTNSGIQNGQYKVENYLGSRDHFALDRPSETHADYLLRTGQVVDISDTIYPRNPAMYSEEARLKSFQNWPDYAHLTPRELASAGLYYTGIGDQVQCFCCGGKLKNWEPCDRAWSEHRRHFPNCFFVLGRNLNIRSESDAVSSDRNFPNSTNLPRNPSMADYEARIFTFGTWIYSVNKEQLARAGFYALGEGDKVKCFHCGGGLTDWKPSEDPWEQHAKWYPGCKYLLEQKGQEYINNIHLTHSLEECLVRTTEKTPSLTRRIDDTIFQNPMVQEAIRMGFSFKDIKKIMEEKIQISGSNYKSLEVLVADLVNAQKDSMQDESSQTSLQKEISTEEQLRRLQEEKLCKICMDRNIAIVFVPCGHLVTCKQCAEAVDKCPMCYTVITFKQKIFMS
Compound,z-score [1],z-score [2],z-score [3],z-score [4],z-score [5],z-score [6],z-score [7],z-score [8],z-score [9],z-score [10],z-score [11],z-score [12],z-score [13],composite z-score [14],z-score [15],z-score [16],z-score [17],z-score [18],z-score [19],composite z-score [20]
C=C(/C(=C/C[C@@H](OC(=O)c1ccncc1)c1ccccc1OCCO)c1cnc2ccccc2c1)C(C)C,-0.36,-0.368,-3.15,-3.1,-2.45,0.76,-0.19 (inactive),0.14,1.08,-1.15 (inactive),-1.11,-18.3 (active),-0.807 (inactive),-6.99 (inactive),0.485 (inactive),-21.9 (active),-0.328 (inactive),-0.805 (inactive),-0.365,0.326
COc1ccc([Si](C)(C)[C@@H]2[C@@H](CCO)O[C@]3(C(=O)N(Cc4ccccc4)c4ccc(N5CCCCC5=O)cc43)[C@H]2C)cc1,-0.887,2.07,-1.02,-1.58,-4.08,0.311,-0.258 (inactive),-0.776,-0.786,-1.88 (inactive),-1.62,0.86 (inactive),-3.11 (inactive),-2.04 (inactive),-0.565 (inactive),3.49 (inactive),-0.277 (inactive),-0.18 (inactive),-2.29,-0.0826
CCCNC(=O)[C@@H]1c2ccccc2C(=O)N(CC23CC4CC(CC(C4)C2)C3)[C@H]1c1ccc(CO)cc1,-0.242,0.487,0.275,-0.671,-2.49,1.81,-0.0153 (inactive),-0.236,0.141,0.704 (inactive),-0.411,-0.774 (inactive),0.411 (inactive),0.627 (inactive),0.718 (inactive),0.987 (inactive),-0.0494 (inactive),-0.501 (inactive),0.748,1.94
COCCCNC(=O)[C@@]1(Cc2ccccc2CN=[N+]=[N-])N=C(c2ccc(OCCCO)cc2)O[C@H]1c1ccccc1N=[N+]=[N-],-0.121,-0.0406,0.35,-1.34,-3.87,1.36,1.98 (inactive),-1.06,-0.156,-1.47 (inactive),-0.208,-0.255 (inactive),-1.18 (inactive),1.13 (inactive),0.413 (inactive),0.587 (inactive),1.86 (inactive),1.08 (inactive),-2.65,-0.0592
CN(C)C(=O)[C@@]1(CCC(=O)OC(C)(C)C)N=C(c2ccc(OCCCO)cc2)O[C@H]1c1ccccc1N=[N+]=[N-],0.186,0.727,-0.34,-0.956,0.0691,1.45,-0.371 (inactive),-0.432,-0.0283,0.966 (inactive),0.506,0.314 (inactive),-1.36 (inactive),0.645 (inactive),1.35 (inactive),1.98 (inactive),0.306 (inactive),-0.264 (inactive),-0.839,0.0428
CN(C)CCCN1C(=O)[C@@]2(Cc3ccccc31)c1ccccc1C(=O)N(Cc1ccccc1)[C@H]2c1ccc(CO)cc1,0.483,1.16,0.128,0.38,-2.79,0.343,-0.407 (inactive),-0.484,-1.28,0.726 (inactive),1.18,0.225 (inactive),1.04 (inactive),-6.03 (inactive),0.587 (inactive),-0.549 (inactive),0.672 (inactive),-0.245 (inactive),0.246,-0.176
CC(C)NC(=O)[C@@H]1c2ccccc2C(=O)N(Cc2cc(C(F)(F)F)cc(C(F)(F)F)c2)[C@H]1c1ccc(CO)cc1,-0.255,0.884,-0.355,-1.1,-1.42,0.571,0.198 (inactive),0.967,0.144,0.634 (inactive),0.447,-0.168 (inactive),-0.0526 (inactive),0.357 (inactive),0.733 (inactive),0.0633 (inactive),1.17 (inactive),0.393 (inactive),0.25,-0.0141
COc1ccc([Si](C)(C)[C@@H]2[C@@H](CC(=O)N(CCO)Cc3ccccc3)O[C@]3(C(=O)N(Cc4ccc(N5CCOC5=O)cc4)c4ccccc43)[C@H]2C)cc1,-0.65,0.603,-1.94,-2.35,-4.21,-0.0678,1.19 (inactive),-1.01,-1.29,-1.61 (inactive),-1.12,0.613 (inactive),-1.85 (inactive),-0.0014 (inactive),1.77 (inactive),0.953 (inactive),1.16 (inactive),0.307 (inactive),-2.31,-0.0333
C[C@]12C(=O)N(CCCO)[C@@H]3C(=O)N(c4ccc(Cl)cc4)CC=CC31O[C@@H]1/C=C\CCCOC(=O)C12 (stereo not given in full),0.348,0.922,-0.114,0.14,-0.191,-0.665,-1.25 (inactive),-0.0538,1.18,-0.0576 (inactive),-0.468,-0.0146 (inactive),-0.291 (inactive),0.0021 (inactive),-0.553 (inactive),-0.965 (inactive),-0.477 (inactive),-0.464 (inactive),-0.217,0.734
COCCOC(=O)N1C(=O)[C@@]2(c3cc(C#CCNC(N)=O)ccc31)[C@H](c1ccc(OCCO)cc1)N1[C@H](c3ccccc3)[C@H](c3ccccc3)OC(=O)[C@H]1[C@@H]2C(=O)N1CCN(c2ncccn2)CC1,-0.142,0.169,-0.123,-0.216,0.191,-1.76,1 (inactive),0.118,-0.572,1.28 (inactive),0.26,1.51 (inactive),-0.0528 (inactive),-0.239 (inactive),2.5 (inactive),2.05 (inactive),-0.157 (inactive),-0.327 (inactive),0.0246,0.1
Cc1ccc(-c2cccc(=O)o2)cc1,-0.104,0.796,-0.117,0.0881,-0.774,-1.35,-0.263 (inactive),-0.177,-0.299,-0.0164 (inactive),-0.789,-2.2 (inactive),0.123 (inactive),-0.919 (inactive),-0.128 (inactive),-0.333 (inactive),-0.418 (inactive),-0.292 (inactive),-0.442,-0.0143
COC(=O)C(CC#Cc1ccc2c(c1)[C@]1(C(=O)N2)[C@H](c2ccc(O)cc2)N2[C@H](c3ccccc3)[C@H](c3ccccc3)OC(=O)[C@H]2[C@@H]1C(N)=O)C(=O)OC,1.43,-0.0866,0.188,0.244,0.728,1.44,0.673 (inactive),-0.846,-0.0448,1.42 (inactive),1.09,-0.773 (inactive),0.455 (inactive),0.133 (inactive),1.28 (inactive),-0.864 (inactive),1.68 (inactive),2.08 (inactive),1.1,0.153
CCCCCCCCCCC(O)C1C=CC2C(=O)NC(=O)C2N1Nc1ccccn1 (stereo not given),-3.22,-0.964,-4.08,-3.81,-4.13,-3.82,-0.46 (inactive),-0.944,-0.657,-1.5 (inactive),-2.19,-10.4 (active),-2.8 (inactive),0.364 (inactive),2.43 (inactive),-5.05 (inactive),-2.29 (inactive),-3.65 (inactive),-1.64,0.0153
COCCCNC(=O)[C@@H]1c2ccccc2C(=O)N(Cc2cc(F)cc(C(F)(F)F)c2)[C@H]1c1ccc(CO)cc1,0.323,0.0853,0.463,0.575,-0.725,1.25,-0.82 (inactive),1.15,-0.33,0.301 (inactive),-0.434,-0.336 (inactive),-0.522 (inactive),-1.13 (inactive),0.36 (inactive),-0.955 (inactive),-0.109 (inactive),-0.0475 (inactive),-0.197,-0.309
COCCCNC(=O)[C@@H]1c2ccccc2C(=O)N(c2ccc(C)cn2)[C@H]1c1ccc(CO)cc1,0.212,1.23,-0.357,-1.04,-0.57,-0.569,-0.916 (inactive),0.83,0.484,-0.708 (inactive),-1.23,0.357 (inactive),0.507 (inactive),0.293 (inactive),0.242 (inactive),0.169 (inactive),-0.541 (inactive),-0.856 (inactive),0.162,-0.195
